Screen size: about 5,500 compounds; about 2,000 (36%) were called active. Inconclusive results (about 18%) are left out. Cut-off read from the data, not from the text of the source: active = normalized growth mostly below about 0.91 (no sharp cut-off); inconclusive = no clear call, values can overlap the other calls; inactive = mostly above about 0.92. Some of the results follow.
Assay: chemical genetic growth profiling, strain panel (AID 1159580);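 note: tested at 20 µM; growth read once vehicle control cultures reached saturation at 30 °C; 1 = growth at the plate median or of vehicle wells; lower values mean less growth of the strain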
Conditions: S. cerevisiae deletion strains, growth OD
[1] = locus YBL105C, strain PKC1, hits give low values
[2] = locus YBR135W, strain CKS1, hits give low values
[3] = locus YBR136W, strain MEC1, hits give low values
[4] = locus YDL017W, strain CDC7, hits give low values
[5] = locus YDL108W, strain KIN28, hits give low values
[6] = locus YDL214C, strain PRR2, hits give low values
[7] = locus YDR052C, strain DBF4, hits give low values
[8] = locus YDR226W, strain ADK1, hits give low values
[9] = locus YDR477W, strain SNF1, hits give low values
[10] = locus YER123W, strain YCK3, hits give low values
[11] = locus YER133W, strain GLC7, hits give low values
[12] = locus YFL029C, strain CAK1, hits give low values
[13] = locus YFR003C, strain YPI1, hits give low values
[14] = locus YFR019W, strain FAB1, hits give low values
[15] = locus YFR028C, strain CDC14, hits give low values
[16] = locus YGR040W, strain KSS1, hits give low values
[17] = locus YGR052W, strain FMP48, hits give low values
[18] = locus YGR092W, strain DBF2, hits give low values
[19] = locus YHR030C, strain SLT2, hits give low values
[20] = locus YHR079C, strain IRE1, hits give low values
[21] = locus YHR082C, strain KSP1, hits give low values
[22] = locus YHR205W, strain SCH9, hits give low values
[23] = locus YIL147C, strain SLN1, hits give low values
[24] = locus YJL095W, strain BCK1, hits give low values
[25] = locus YJL157C, strain FAR1, hits give low values
[26] = locus YJR016C, strain ILV3, hits give low values
[27] = locus YJR066W, strain TOR1 (second series), hits give low values
[28] = locus YJR066W, strain TOR1, hits give low values
[29] = locus YKL048C, strain ELM1, hits give low values
[30] = locus YKL067W, strain YNK1, hits give low values
[31] = locus YKL101W, strain HSL1, hits give low values
[32] = locus YLR113W, strain HOG1, hits give low values
[33] = locus YLR133W, strain CKI1, hits give low values
[34] = locus YLR403W, strain SFP1, hits give low values
[35] = locus YML070W, strain DAK1, hits give low values
[36] = locus YMR205C, strain PFK2 (second series), hits give low values
[37] = locus YNL006W, strain LST8, hits give low values
[38] = locus YNL020C, strain ARK1, hits give low values
[39] = locus YNL161W, strain CBK1, hits give low values
[40] = locus YNL183C, strain NPR1, hits give low values
[41] = locus YNL222W, strain SSU72, hits give low values
[42] = locus YNL307C, strain MCK1 (second series), hits give low values
[43] = locus YOL136C, strain PFK27, hits give low values
[44] = locus YOR061W, strain CKA2, hits give low values
[45] = locus YOR119C, strain RIO1, hits give low values
[46] = locus YOR231W, strain MKK1, hits give low values
[47] = locus YOR329C, strain SCD5, hits give low values
[48] = locus YPL031C, strain PHO85, hits give low values
[49] = locus YPL153C, strain RAD53, hits give low values
[50] = locus YPL204W, strain HRR25, hits give low values
[51] = locus YPL209C, strain IPL1, hits give low values
[52] = locus YPL256C, strain CLN2, hits give low values
[53] = locus YPR025C, strain CCL1, hits give low values
[54] = locus YPR111W, strain DBF20, hits give low values
[55] = strain NNK1, hits give low values

Measured: normalized growth

Clc1cccc(Nc2ncc(-c3ccc4c(c3)OCCCO4)s2)c1
active: [19] 0.67 | [32] 0.682 | [52] 0.717
inactive: locus YAR019C, strain CDC15, hits give low values 0.978 | [1] 0.989 | [2] 0.981 | [3] 0.98 | locus YBR160W, strain CDC28, hits give low values 0.983 | [4] 0.988 | locus YDL028C, strain MPS1, hits give low values 0.956 | locus YDL101C, strain DUN1, hits give low values 1 | [5] 0.978 | locus YDL132W, strain cdc53, hits give low values 0.986 | [6] 0.893 | [7] 0.986 | locus YDR054C, strain cdc34, hits give low values 0.989 | [8] 0.988 | [9] 0.909 | [10] 0.864 | [11] 0.892 | locus YFL009W, strain cdc4, hits give low values 0.99 | [12] 0.977 | [13] 0.985 | [14] 0.898 | [15] 0.963 | [16] 0.905 | [17] 0.862 | [18] 0.88 | [20] 0.663 | [21] 0.951 | [22] 0.824 | [23] 0.973 | [24] 0.731 | locus YJL128C, strain PBS2, hits give low values 0.951 | [25] 0.894 | [26] 0.994 | [27] 0.902 | [28] 0.95 | [29] 0.965 | [30] 0.927 | [31] 0.923 | locus YKL193C, strain SDS22, hits give low values 0.985 | locus YKL203C, strain TOR2, hits give low values 1.01 | [33] 0.866 | [34] 0.881 | [35] 0.872 | locus YMR001C, strain CDC5, hits give low values 0.984 | [36] 0.894 | locus YMR277W, strain FCP1, hits give low values 0.968 | [37] 0.995 | [38] 0.86 | [39] 0.982 | [40] 0.799 | locus YNL207W, strain RIO2, hits give low values 0.987 | [41] 0.98 | [42] 0.864 | locus YOL078W, strain AVO1, hits give low values 0.972 | [43] 0.873 | [44] 0.86 | [45] 0.953 | [46] 0.759 | [47] 0.984 | [48] 0.889 | [49] 0.872 | [50] 0.86 | [51] 0.983 | [53] 0.968 | locus YPR106W, strain ISR1, hits give low values 0.971 | [54] 0.959 | [55] 0.974 | strain TSCII, hits give low values 0.971

Clc1ccc(-c2cnc(Nc3cc(Cl)cc(Cl)c3)s2)cc1
inactive: [3] 0.956 | [4] 0.972 | [5] 0.972 | [7] 0.965 | [8] 0.964 | [13] 0.97 | [15] 0.966 | [23] 0.961 | [53] 0.927 | [55] 0.967
active: [1] 0.63 | [2] 0.869 | [6] 0.134 | [9] 0.119 | [10] 0.158 | [11] 0.12 | [12] 0.514 | [14] 0.175 | [16] 0.142 | [17] 0.132 | [18] 0.148 | [19] 0.117 | [20] 0.204 | [21] 0.126 | [22] 0.0742 | [24] 0.16 | [25] 0.149 | [26] 0.791 | [27] 0.116 | [28] 0.109 | [29] 0.215 | [30] 0.164 | [31] 0.174 | [32] 0.163 | [33] 0.117 | [34] 0.0226 | [35] 0.166 | [36] 0.16 | [37] 0.679 | [38] 0.133 | [39] 0.529 | [40] 0.136 | [41] 0.608 | [42] 0.225 | [43] 0.147 | [44] 0.135 | [45] 0.46 | [46] 0.229 | [47] 0.781 | [48] 0.148 | [49] 0.136 | [50] 0.13 | [51] 0.625 | [52] 0.196 | [54] 0.674

CN/C(=C\[N+](=O)[O-])NCCSCc1csc(CN(C)C)n1
inactive: [19] 1.05 | [20] 1.04 | [24] 1.06 | [28] 0.927 | [32] 1.06 | [40] 0.996 | [46] 1.07 | [52] 1.08

CC(O)(P(=O)(O)O)P(=O)(O)O
inactive: locus YAL021C, strain ccr4, hits give low values 1.03 | locus YAL026C, strain drs2, hits give low values 0.993 | locus YAL030W, strain snc1, hits give low values 0.993 | locus YBL061C, strain skt5, hits give low values 0.993 | locus YBR009C, strain hhf1, hits give low values 0.976 | locus YBR023C, strain chs3, hits give low values 0.99 | locus YBR171W, strain sec66, hits give low values 0.992 | locus YBR231C, strain swc5, hits give low values 0.992 | locus YBR279W, strain paf1, hits give low values 0.997 | locus YCL011C, strain gbp2, hits give low values 0.99 | locus YCL016C, strain dcc1, hits give low values 0.988 | locus YCL061C, strain MRC1, hits give low values 1 | locus YCL069W, strain vba3, hits give low values 0.992 | locus YCR088W, strain abp1, hits give low values 0.989 | locus YDL005C, strain med2, hits give low values 1 | locus YDL040C, strain nat1, hits give low values 0.997 | locus YDR001C, strain nth1, hits give low values 0.988 | locus YDR069C, strain doa4, hits give low values 0.978 | locus YDR137W, strain rgp1, hits give low values 1 | locus YDR159W, strain sac3, hits give low values 0.955 | locus YDR195W, strain ref2 0.93 | locus YDR297W, strain sur2, hits give low values 0.993 | locus YDR334W, strain swr1, hits give low values 0.987 | locus YDR335W, strain msn5, hits give low values 0.991 | locus YDR392W, strain spt3, hits give low values 0.868 | locus YEL003W, strain gim4, hits give low values 0.982 | locus YEL037C, strain rad23, hits give low values 0.985 | locus YEL061C, strain CIN8 (second series), hits give low values 0.982 | locus YER015W, strain faa2, hits give low values 0.999 | locus YER016W, strain bim1, hits give low values 0.979 | locus YER111C, strain swi4, hits give low values 0.989 | locus YER155C, strain BEM2 (second series), hits give low values 0.969 | locus YFR010W, strain ubp6, hits give low values 0.993 | locus YGL167C, strain pmr1, hits give low values 0.982 | locus YGL173C, strain kem1, hits give low values 0.987 | locus YGL227W, strain vid30, hits give low values 0.993 | locus YGL240W, strain doc1, hits give low values 0.982 | locus YGL253W, strain hxk2, hits give low values 0.984 | locus YHR013C, strain ard1, hits give low values 0.954 | locus YHR027C, strain rpn1, hits give low values 0.996 | [19] 0.958 | [20] 0.961 | locus YHR142W, strain chs7, hits give low values 0.998 | locus YJL092W, strain hpr5, hits give low values 0.987 | locus YJL095W, strain BCK1 (second series), hits give low values 0.994 | [24] 0.995 | locus YJL115W, strain asf1, hits give low values 0.986 | locus YJL129C, strain trk1, hits give low values 0.989 | locus YJL154C, strain vps35, hits give low values 0.986 | locus YJL164C, strain tpk1, hits give low values 1 | locus YJL166W, strain qcr8, hits give low values 0.996 | locus YJL187C, strain SWE1, hits give low values 1 | [28] 0.93 | locus YKL160W, strain elf1, hits give low values 1.03 | locus YKR026C, strain gcn3, hits give low values 0.993 | locus YKR091W, strain srl3, hits give low values 0.995 | locus YLL001W, strain dnm1, hits give low values 0.98 | locus YLL026W, hits give low values 0.996 | locus YLL041C, strain sdh2, hits give low values 0.994 | locus YLR027C, strain aat2, hits give low values 0.999 | [32] 0.976 | locus YLR221C, strain rsa3, hits give low values 1.02 | locus YLR258W, strain gsy2, hits give low values 0.982 | locus YLR262C, strain YPT6 (second series), hits give low values 1 | locus YLR320W, strain mms22, hits give low values 0.983 | locus YLR342W, strain FKS1, hits give low values 1 | locus YLR357W, strain rsc2, hits give low values 0.981 | locus YLR370C, strain arc18, hits give low values 0.996 | locus YLR384C, strain iki3, hits give low values 0.995 | locus YML120C, strain ndi1, hits give low values 1.01 | locus YMR058W, strain fet3, hits give low values 0.998 | locus YMR125W, strain sto1, hits give low values 0.979 | locus YMR129W, hits give low values 0.994 | locus YMR205C, strain PFK2, hits give low values 0.967 | locus YMR231W, strain pep5, hits give low values 0.993 | locus YNL071W, strain lat1, hits give low values 0.993 | [40] 0.929 | locus YNL209W, strain ssb2, hits give low values 0.994 | locus YNL248C, strain rpa49, hits give low values 1.01 | locus YNL322C, strain KRE1 (second series), hits give low values 1 | locus YNR049C, strain mso1, hits give low values 0.985 | locus YOR001W, strain rrp6, hits give low values 1.02 | locus YOR070C, strain gyp1, hits give low values 0.992 | locus YOR080W, strain dia2, hits give low values 0.997 | locus YOR083W, strain WHI5, hits give low values 1.03 | locus YOR106W, strain vam3, hits give low values 1.02 | [46] 0.972 | locus YOR265W, strain rbl2, hits give low values 0.989 | locus YOR270C, strain vph1, hits give low values 0.99 | locus YOR290C, strain snf2, hits give low values 0.916 | locus YPL051W, strain arl3, hits give low values 1.01 | locus YPL078C, strain atp4, hits give low values 1.01 | locus YPL106C, strain sse1, hits give low values 0.985 | locus YPL240C, strain hsp82, hits give low values 0.983 | [52] 0.921

Source: PubChem BioAssay AID1159580 (chemical genetic matrix, 2015)
